Consider five molecules from ChEMBL document CHEMBL3988442, “University of Dundee, Small-Polar-MMV Screening Library” (2021).

For some assays here: Potency and affinity values are given separately.

Parameters in all cases: scale not given: direction of the effect not stated beside the values
Experiment [1] addresses Protein translocase subunit SecA (Escherichia coli (strain K12)) (UniProt P10408). The experiment can be described thus: Assay to Identify E. coli SecA ATPase Inhibitors. It is filed as functional. The settings on record: 30 µM.
The target of experiment [2] is T1, Ubiquitin-activating enzyme e1, putative (Leishmania donovani (strain BPK282A1)) (UniProt E9BSI1).
T1 sequence (whole entry): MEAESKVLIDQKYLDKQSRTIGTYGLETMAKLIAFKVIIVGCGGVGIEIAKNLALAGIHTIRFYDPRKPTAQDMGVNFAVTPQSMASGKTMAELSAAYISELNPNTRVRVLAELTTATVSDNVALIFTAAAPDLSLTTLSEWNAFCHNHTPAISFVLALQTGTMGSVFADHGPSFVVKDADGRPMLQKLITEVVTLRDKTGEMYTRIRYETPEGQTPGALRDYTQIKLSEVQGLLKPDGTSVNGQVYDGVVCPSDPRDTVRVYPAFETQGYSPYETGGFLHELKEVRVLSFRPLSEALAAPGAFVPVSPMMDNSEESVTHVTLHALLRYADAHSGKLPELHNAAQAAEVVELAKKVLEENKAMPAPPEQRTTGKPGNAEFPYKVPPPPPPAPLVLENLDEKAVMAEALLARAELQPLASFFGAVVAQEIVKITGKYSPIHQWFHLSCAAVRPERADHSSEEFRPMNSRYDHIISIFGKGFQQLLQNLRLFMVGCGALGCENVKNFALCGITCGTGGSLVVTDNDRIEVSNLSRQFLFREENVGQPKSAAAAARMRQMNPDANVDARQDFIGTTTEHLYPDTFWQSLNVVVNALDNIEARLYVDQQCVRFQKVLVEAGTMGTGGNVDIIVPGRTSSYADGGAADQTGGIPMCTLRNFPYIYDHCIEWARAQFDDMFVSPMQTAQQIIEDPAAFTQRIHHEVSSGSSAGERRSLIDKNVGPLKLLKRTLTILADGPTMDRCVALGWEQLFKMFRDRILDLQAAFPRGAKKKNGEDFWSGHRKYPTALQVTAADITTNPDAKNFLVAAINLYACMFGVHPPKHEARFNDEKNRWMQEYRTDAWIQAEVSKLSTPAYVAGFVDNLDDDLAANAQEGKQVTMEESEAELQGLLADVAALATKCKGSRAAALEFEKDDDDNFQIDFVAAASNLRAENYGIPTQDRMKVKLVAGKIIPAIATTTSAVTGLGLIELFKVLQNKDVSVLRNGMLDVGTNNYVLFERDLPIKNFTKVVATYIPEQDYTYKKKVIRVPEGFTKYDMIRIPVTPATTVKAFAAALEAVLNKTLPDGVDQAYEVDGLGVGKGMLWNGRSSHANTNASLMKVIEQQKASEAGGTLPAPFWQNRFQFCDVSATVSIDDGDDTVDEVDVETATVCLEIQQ
The experiment can be described thus: Leishmania donovani Ubiquitin Activating Enzyme (LdE1). It is filed as functional. The settings on record: 30 µM.

The target in experiment [3] is T2, Aspartate--tRNA(Asp/Asn) ligase (Mycobacterium tuberculosis (strain ATCC 25618 / H37Rv)) (UniProt P9WFW3). Note: in the data most compounds retested in dose-response had high values.
T2 sequence (whole entry): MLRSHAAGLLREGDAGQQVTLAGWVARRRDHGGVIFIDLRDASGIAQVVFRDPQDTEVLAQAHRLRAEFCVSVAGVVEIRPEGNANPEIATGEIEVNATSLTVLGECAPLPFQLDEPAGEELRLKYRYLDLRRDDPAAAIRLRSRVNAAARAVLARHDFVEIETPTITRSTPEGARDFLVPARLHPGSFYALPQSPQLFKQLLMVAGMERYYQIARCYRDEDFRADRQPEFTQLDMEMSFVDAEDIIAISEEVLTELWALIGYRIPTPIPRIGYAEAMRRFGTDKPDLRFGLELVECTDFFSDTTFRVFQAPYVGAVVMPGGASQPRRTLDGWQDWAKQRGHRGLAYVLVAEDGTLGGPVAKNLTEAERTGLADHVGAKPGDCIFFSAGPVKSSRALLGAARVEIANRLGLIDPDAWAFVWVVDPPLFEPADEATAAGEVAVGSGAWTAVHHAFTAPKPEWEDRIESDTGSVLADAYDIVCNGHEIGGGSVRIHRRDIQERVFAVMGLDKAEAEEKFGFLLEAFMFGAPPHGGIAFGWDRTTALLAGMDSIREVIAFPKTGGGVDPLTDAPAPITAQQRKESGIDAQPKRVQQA
The experiment can be described thus: Assay for Asp RNA synthetase-1 from Mycobacterium tuberculosis. The following applies: 30 µM. It is filed as functional.

The target of experiment [4] is AMP-activated protein kinase, AMPK (Homo sapiens) (UniProt P54646+O43741+P54619+Q9UGJ0+Q9Y478+Q13131+Q9UGI9). The experiment can be described thus: AMP-dependent Kinase enzyme assay. An in vitro enzyme assay that detects ADP turnover that is directly proportional to AMPK activity. This uses naive AMPK that is activated during the assay with MK-8722. It is filed as functional. The following applies: 30 µM.

Experiment [5] has as its target Sialic acid-binding Ig-like lectin 9 (Homo sapiens) (UniProt Q9Y336). In words: Hs-Siglec9 ALPHAscreen SOP 20170721. The following applies: 10 µM.
Another experiment has as its system Trypanosoma cruzi. The experiment can be described thus: Trypanosoma cruzi phosphomannomutase and mannose-1-phosphate guanylyltransferase assay. It is filed as functional. The settings on record: 10 µM.
The target of experiment [6] is T3, Arginase-2, mitochondrial (Homo sapiens) (UniProt P78540).
T3 sequence (whole entry): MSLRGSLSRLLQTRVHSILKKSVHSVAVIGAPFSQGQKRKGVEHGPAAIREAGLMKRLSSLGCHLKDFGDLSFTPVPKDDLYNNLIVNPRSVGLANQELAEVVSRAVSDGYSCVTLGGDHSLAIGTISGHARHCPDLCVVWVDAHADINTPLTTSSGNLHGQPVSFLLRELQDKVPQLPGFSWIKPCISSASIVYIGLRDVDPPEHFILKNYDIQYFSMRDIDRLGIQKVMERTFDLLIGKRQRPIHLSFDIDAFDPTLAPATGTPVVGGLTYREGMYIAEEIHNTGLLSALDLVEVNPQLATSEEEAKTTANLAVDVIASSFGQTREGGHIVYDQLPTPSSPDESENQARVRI
The experiment can be described thus: in vitro enzyme assay to detect the production of urea directly proportional to the activity of Arginase II. Note: in the data most compounds retested in dose-response had high values. The settings on record: 33.3 µM. Format: functional.

The target of experiment [7] is T4, Proteasome subunit beta (Trypanosoma cruzi) (UniProt O96673).
T4 sequence (whole entry): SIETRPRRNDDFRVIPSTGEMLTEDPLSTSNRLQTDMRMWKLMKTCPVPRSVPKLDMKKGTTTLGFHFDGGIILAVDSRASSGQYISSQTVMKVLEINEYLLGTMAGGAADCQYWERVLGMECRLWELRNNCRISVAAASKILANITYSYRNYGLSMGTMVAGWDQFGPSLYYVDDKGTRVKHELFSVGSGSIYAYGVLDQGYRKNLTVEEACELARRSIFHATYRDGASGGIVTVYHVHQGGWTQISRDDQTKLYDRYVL
In words: Trypanosoma cruzi proteasome chymotrypsin-like activity (TcProtChymo) assay. Note: in the data most compounds retested in dose-response had high values. The settings on record: 9.37 µM. It is filed as functional.

The species entered for the next experiment is Homo sapiens. The experiment can be described thus: To identify inhibition of the IFN signalling (Jak-Stat) pathway via expression of an eGFP reporter gene under the control of an IFN-stimulated response element (ISRE) containing MxA promoter. The following applies: 30 µM. Format: functional.
The target of experiment [8] is Shiga toxin 2 (Escherichia coli O157:H7) (UniProt P09385+P09386). The experiment can be described thus: E. coli 0.157:H7 Shiga Toxin SOP - stx2 screening assay. It is filed as functional. The settings on record: 30 µM.
Experiment [9] has as its target T5, Tyrosyl-tRNA synthetase, putative (Trypanosoma cruzi (strain CL Brener)) (UniProt Q4DSP6).
T5 sequence (whole entry): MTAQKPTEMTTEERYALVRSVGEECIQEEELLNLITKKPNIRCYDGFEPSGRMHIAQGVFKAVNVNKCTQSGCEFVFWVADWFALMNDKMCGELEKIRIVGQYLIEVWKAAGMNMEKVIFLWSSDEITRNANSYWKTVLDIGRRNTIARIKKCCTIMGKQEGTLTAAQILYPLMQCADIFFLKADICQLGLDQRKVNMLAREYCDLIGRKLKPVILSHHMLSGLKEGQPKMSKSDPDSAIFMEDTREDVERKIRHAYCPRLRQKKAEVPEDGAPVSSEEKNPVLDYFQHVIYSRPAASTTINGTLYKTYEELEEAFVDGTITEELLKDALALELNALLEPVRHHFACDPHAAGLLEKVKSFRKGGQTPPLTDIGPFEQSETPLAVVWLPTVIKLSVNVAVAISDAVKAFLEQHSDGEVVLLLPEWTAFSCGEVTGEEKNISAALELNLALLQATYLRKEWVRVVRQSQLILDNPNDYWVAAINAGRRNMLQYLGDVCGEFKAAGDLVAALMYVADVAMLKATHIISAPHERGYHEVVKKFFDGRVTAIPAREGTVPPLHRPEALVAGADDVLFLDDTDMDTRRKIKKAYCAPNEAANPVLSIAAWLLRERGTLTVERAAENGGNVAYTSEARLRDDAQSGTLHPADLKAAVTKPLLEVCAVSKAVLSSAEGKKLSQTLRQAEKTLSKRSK
In words: Trypanosoma cruzi tyrosyl tRNA synthetase (TcYRS) _High Tyrosine SOP. Note: in the data most compounds retested in dose-response had high values. It is filed as functional. The settings on record: 30 µM.

Experiment [10] addresses T5, Tyrosyl-tRNA synthetase, putative (Trypanosoma cruzi (strain CL Brener)). In words: Trypanosoma cruzi tyrosyl tRNA synthetase (TcYRS) SOP. It is filed as functional. The settings on record: 30 µM.
Experiment [11] deals with Chromo domain-containing protein 1 (Saccharomyces cerevisiae (strain ATCC 204508 / S288c) (Baker's yeast)) (UniProt P32657). In words: ScCHD-1 Enzyme Inhibition Assay. Note: in the data most compounds retested in dose-response had high values. Format: functional. The following applies: 30 µM.
Chromo domain-containing protein 1 (Saccharomyces cerevisiae (strain ATCC 204508 / S288c) (Baker's yeast)), sequence (P32657 whole entry, the tested form may be a part): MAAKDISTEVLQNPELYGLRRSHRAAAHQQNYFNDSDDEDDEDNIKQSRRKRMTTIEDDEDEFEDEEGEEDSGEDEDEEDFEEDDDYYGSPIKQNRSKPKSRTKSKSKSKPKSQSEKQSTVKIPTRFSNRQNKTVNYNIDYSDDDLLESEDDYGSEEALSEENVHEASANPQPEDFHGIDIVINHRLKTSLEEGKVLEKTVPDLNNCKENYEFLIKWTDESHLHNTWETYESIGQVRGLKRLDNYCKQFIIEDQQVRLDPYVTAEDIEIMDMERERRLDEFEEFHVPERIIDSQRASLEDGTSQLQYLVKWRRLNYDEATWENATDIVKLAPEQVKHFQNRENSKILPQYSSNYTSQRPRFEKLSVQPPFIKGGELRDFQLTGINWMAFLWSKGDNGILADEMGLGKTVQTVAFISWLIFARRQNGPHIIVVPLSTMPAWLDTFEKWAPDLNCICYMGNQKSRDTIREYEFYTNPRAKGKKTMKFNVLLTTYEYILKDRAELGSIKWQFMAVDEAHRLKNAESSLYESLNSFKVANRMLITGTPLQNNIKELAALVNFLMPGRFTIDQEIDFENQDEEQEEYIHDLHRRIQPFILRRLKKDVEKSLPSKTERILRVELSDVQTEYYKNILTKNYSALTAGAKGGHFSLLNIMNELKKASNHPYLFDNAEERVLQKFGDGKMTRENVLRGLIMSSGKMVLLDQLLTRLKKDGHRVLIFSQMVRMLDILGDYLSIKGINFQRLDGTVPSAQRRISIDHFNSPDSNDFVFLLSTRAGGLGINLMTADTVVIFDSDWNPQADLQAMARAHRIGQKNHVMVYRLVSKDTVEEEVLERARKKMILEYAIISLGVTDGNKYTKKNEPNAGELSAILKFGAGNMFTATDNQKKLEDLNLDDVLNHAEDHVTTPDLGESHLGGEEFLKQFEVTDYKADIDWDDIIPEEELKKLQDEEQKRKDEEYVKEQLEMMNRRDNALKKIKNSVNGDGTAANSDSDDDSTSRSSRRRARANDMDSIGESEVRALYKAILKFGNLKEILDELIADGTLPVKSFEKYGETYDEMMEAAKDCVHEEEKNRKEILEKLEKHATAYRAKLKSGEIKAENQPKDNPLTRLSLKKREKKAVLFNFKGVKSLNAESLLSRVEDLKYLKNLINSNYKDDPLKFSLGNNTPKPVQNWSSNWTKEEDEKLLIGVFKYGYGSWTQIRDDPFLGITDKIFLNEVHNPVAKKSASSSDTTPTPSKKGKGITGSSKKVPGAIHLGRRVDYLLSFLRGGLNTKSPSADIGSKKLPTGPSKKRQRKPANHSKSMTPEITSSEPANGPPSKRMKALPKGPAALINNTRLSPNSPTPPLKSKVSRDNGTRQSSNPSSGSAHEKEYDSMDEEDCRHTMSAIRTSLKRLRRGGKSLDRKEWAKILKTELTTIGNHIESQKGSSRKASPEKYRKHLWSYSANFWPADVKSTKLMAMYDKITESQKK

Sialic acid-binding Ig-like lectin 9 (Homo sapiens), sequence (Q9Y336 whole entry): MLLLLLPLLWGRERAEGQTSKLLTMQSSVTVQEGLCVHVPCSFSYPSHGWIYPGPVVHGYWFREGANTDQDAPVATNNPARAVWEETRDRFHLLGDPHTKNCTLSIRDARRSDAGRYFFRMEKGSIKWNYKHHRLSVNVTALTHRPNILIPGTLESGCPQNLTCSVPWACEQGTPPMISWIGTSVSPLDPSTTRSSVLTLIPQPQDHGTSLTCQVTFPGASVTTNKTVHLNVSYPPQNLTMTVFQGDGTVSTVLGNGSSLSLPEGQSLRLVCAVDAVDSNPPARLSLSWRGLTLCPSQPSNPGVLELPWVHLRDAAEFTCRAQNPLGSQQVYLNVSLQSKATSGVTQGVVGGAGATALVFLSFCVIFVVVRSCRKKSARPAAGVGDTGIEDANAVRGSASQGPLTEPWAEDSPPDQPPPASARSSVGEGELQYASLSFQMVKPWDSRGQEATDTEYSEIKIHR
Protein translocase subunit SecA (Escherichia coli (strain K12)), sequence (P10408 whole entry): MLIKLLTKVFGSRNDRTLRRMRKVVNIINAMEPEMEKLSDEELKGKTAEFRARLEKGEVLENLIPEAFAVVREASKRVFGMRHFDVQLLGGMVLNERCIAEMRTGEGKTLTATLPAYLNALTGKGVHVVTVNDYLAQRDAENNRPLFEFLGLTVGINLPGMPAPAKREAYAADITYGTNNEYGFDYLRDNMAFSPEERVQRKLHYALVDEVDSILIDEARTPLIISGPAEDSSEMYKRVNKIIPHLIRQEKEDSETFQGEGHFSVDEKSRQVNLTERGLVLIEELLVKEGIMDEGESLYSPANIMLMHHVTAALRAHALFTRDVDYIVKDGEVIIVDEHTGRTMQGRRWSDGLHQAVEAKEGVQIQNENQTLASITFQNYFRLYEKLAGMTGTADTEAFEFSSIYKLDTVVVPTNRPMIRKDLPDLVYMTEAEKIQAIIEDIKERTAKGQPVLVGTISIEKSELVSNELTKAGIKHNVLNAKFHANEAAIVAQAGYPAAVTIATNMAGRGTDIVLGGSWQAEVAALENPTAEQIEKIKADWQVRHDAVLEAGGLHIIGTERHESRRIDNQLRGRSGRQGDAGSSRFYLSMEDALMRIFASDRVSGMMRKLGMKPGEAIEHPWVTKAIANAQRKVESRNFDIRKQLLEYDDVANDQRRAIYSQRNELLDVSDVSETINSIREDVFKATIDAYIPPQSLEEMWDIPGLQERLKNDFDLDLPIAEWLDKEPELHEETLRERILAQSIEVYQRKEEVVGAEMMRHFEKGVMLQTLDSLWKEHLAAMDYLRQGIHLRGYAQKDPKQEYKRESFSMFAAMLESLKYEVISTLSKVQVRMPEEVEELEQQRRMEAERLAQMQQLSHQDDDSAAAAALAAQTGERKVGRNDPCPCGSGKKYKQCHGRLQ

Turning to `Cc1cc(CN2CC[C@H]3C[C@H](c4nccs4)O[C@@H]3C2)no1`, the Percent Effect in [1] was 2.63%; in experiment [2] it was -2.7%; in experiment [3], -1.08%; in experiment [4] it was 5.99%; in [5], 4.06%; in the experiment on Trypanosoma cruzi it was -1.47%. Also, the Percent Effect was 0.319% in [6]; 12.9% in experiment [7]; -4.4% in the experiment listed under Homo sapiens; 3.88% in experiment [8]; 0% in experiment [9]; 0% in [10]. Also, in experiment [11], the Percent Effect was found to be 7.66%.

On to `O=C(NCc1ccccn1)[C@]12COC[C@H]1CN(C1CCC1)C2`, for which the Percent Effect in experiment [1] was -2.39%; in [2], 18.7%; in experiment [3], -4.34%; in experiment [4], 0.454%; in experiment [5], 0.409%; in the experiment with Trypanosoma cruzi, 3.86%. In addition, the Percent Effect was 85.8% in [6]; 10.9% in [7]; -5.18% in the experiment filed under Homo sapiens; -15.4% in experiment [8]; 3.12% in [9]; 10% in experiment [10]. Also, the Percent Effect in [11] was -7.8%.

Turning to `Cc1cc(CN2CC[C@H]3OCC[C@@]3(C(=O)NC(C)C)C2)no1`, the Percent Effect in experiment [1] was -1.37%; in experiment [2] it was 15.6%; in experiment [3], 0.364%; in [4], 0.843%; in experiment [5] it was 5.07%; in the experiment on Trypanosoma cruzi it was 0.888%. The Percent Effect in experiment [6] is 4.52%; in experiment [7] it was 10.4%; in the experiment filed under Homo sapiens, 16.3%; in experiment [8] it was -28.2%; in experiment [9], 5.29%; in [10], 11.5%. In experiment [11], the Percent Effect is -5.46%.

As for `Cc1cc(CN2C[C@@H]3COC[C@]3(CN(C)C)C2)no1`, the Percent Effect in experiment [1] is -1.63%; in experiment [2] it was -2.7%; in [3] it was -2.03%; in experiment [4], 7.75%; in [5], 3.28%; with Trypanosoma cruzi, -3.42%. The Percent Effect in experiment [6] was 1.59%; in experiment [7] it was 26.4%; in the experiment listed under Homo sapiens, -4.54%; in experiment [8] it was -2.49%; in [9], 3.24%; in experiment [10], 2.56%. Moreover, the Percent Effect in [11] is -2.67%.

`O=C(c1cccnc1)N1C[C@@H]2CC[C@H](C1)N(Cc1ncc[nH]1)C2`: the Percent Effect was -1.65% in [1]; 16.4% in [2]; 2.47% in [3]; 9.09% in experiment [4]; 6.45% in experiment [5]; 5.88% in the experiment with Trypanosoma cruzi. Also, the Percent Effect in experiment [6] was 5.91%; in experiment [7], 11.4%; in the experiment filed under Homo sapiens, 7.79%; in [8], -0.806%; in experiment [9], 7.53%; in experiment [10], 15%. Further, the Percent Effect in experiment [11] is -3.77%.
